Laboratory results reported in the supplement of paper PMC7556523.

tested on: Sporothrix brasiliensis CBS 133006; experiment: growth inhibition relative to untreated control; higher = more growth inhibition (more antifungal activity), active = 80 or more; extreme values may be limits of the assay; conditions: 1 µM; 48 h
Outline: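 Yeast-form cells of the reference isolates (grown 7 days in brain heart infusion broth with 2% glucose at 36°C) were exposed at 1 x 10^5 CFU/ml to library compounds at a final 1 μM for 48 h at 35°C in 5% CO2. Growth was checked by visual inspection under an inverted light microscope and quantified by spectrophotometric readings. The value is percent growth inhibition relative to untreated control. Runs were in quadruplicate.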

Growth inhibition, inactive:
FC(F)(F)c1nnc2ccc(Cl)nn12 9.25%
CCS(=O)(=O)N(Cc1ccco1)Cc1cc2ccc(C)cc2nc1O 2.5%
Nc1cccnc1Nc1ccc(Cl)cc1 13.8%
Cn1ccnc1CNCCS(=O)(=O)c1cccc(Nc2ccc(-c3cccc(F)c3)cn2)c1 4.25%
COc1ccc(C2=NN(C3CCCCCC3)C(=O)C2(C)C)cc1OCCCCOc1ccc(-c2nn[nH]n2)cc1 6.25%
FC(F)(F)c1cnc(Sc2nnc(-c3ccncc3)o2)c(Cl)c1 3.5%
Clc1ccc(CCNc2cc(-c3ccccc3)nc3ncnn23)cc1 9.75%
COc1ccccc1OCCCCn1c(C2CC2)nc2ccccc21 7.75%
O=C(NCc1ccoc1)N1CCN(Cc2ccc3c(c2)OCO3)CC1 7.5%
COc1cccc(-c2cc3c(Nc4cccnc4)nccc3[nH]2)c1 4%
O=C(C1CCN(c2cc(-n3cccc3)ncn2)CC1)N1CCc2ccccc2C1 6%
NS(=O)(=O)c1cncc(-c2ccc3nccc(-c4cn[nH]c4)c3n2)c1 5.5%
Brc1c(-c2ccc3c(c2)OCO3)nc2ncccn12 19.5%
c1ccc2c(c1)CN(CC1CC1)CC1(CCN(Cc3c[nH]c4cnccc34)CC1)O2 1.25%
O=C(NCc1cc(Cl)cc(Cl)c1)c1c(C(F)(F)F)nc2ccccn12 21.5%
C[C@H](c1ccc2c(c1)CCCC2)N(C)c1ncc2c(N)nc(N)nc2n1 10%
c1ccc(-c2[nH]c3ccccc3c2C(c2ccccn2)N2CCCC2)cc1 (stereo not drawn) 4.25%
Nc1ncnc2c1ncn2C[C@@H](O)[C@@H](O)C(=O)O 5%
FC(F)(F)c1ccc(N(c2cccnc2)C2CCN(c3ccc(C(F)(F)F)cn3)CC2)cc1 0%
Cc1cc(C)n(-c2ccc(NC(=O)C3CCN(Cc4cnc(C)s4)CC3)cc2)n1 5.5%
Nc1ncc(-c2ccc(C(F)(F)F)nc2)cc1-c1ccc(C(F)(F)F)nc1 18.2%
CCOc1ccc2cc(-c3nn(CC4CCN(C)CC4)c4ncnc(N)c34)ccc2c1 1.75%
Nc1ncnc2c1c(Cc1cccc3ccccc13)nn2CC1CCNCC1 0%
CC(C)n1nc(-c2cc3c(Cl)cccc3[nH]2)c2c(N)ncnc21 15%
O=C(NCCc1c[nH]c2ccccc12)c1cc2ccccc2oc1=O 17.8%
CCN(CC)CCCN1CCN(C(=O)c2cccc(-c3noc(C(F)(F)F)n3)c2)CC1 25%
Cc1ccc2[nH]c(C3CCCNC3)c(-c3ccncc3)c2c1 (stereo not drawn) 19%
CCc1ccccc1-n1c(C)cn2c3c(=O)n(C(C(=O)OC)C(C)C)c(=O)n(C)c3nc12 (stereo not drawn) 15.8%
CCN(CC)S(=O)(=O)c1ccc(C(=O)Nc2cc(C)nn2-c2nc(C)c(C)c(=O)[nH]2)cc1 1.25%
O=C(Nc1cccc(Cl)c1)c1cnc(N2CCN(c3ccncc3)CC2)c(Cl)c1 0.75%
Cc1cnc(N2CCN[C@@H](Cc3ccccc3)C2)nc1Oc1ccc(-n2ccnc2)cc1 2.75%
CN1CCN(S(=O)(=O)c2ccc(-c3ccc4c(Nc5ccc6nn[nH]c6c5)ccnc4c3)cc2)CC1 4.25%
CCCS(=O)(=O)N1CCC(CO)(Cc2ccccc2C(F)(F)F)CC1 0%
CCc1nc2ccccc2n1CC(O)COc1cc(C)ccc1Cl (stereo not drawn) 1.25%
CCN(CC)S(=O)(=O)c1ccc(Cl)c(C(=O)Nc2ccc3nc(C)sc3c2)c1 0.5%
Cc1[nH]c2cc(F)cc(F)c2c(=O)c1-c1ccc(Oc2ccc(OC(F)(F)F)cc2)cc1 2.25%

Growth inhibition, active:
CCc1c(C)nc(-n2nc(C)cc2NC(=O)c2ccccc2SC)[nH]c1=O 93.5%
Cc1nc(-c2ccccn2)nc(N(C)CCc2ccccc2)c1Cl 80.8%
